Only some compounds are listed: those with a hit (about 12% of all), similar ones and a draw of the others.
HP1b chromo inh = inhibitors of HP1-beta chromodomain binding to methylated histone tails. Potency, µM (doses to about 114 µM), actives largely listed as inhibitors. AlphaScreen HP1-beta / biotin-H3K9me3 peptide binding. P83916. AID 540317. 0.56% of 390,000 active; also: nearly all actives have a fitted effect of over 70% in size
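HP1-beta protein (50 nM final) preincubated 30 min at room temperature with biotinylated H3(1-18)K9me3 peptide (50 nM) in PBS pH 7.4, 0.01% Tween-20, then compound added for 30 min. AlphaScreen streptavidin donor/nickel chelate acceptor beads (10 ug/mL final), 30 min dark, luminescence read.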
BAZ2B block = BAZ2B (human) inhibition; AlphaScreen BAZ2B-H3K14Ac peptide displacement; 4.4% of 360,000 active; AID 504333; Q9UIF8; Potency, µM (titrated, usually from 114 µM), actives largely listed as inhibitors; also: nearly all actives have a fitted effect of over 60% in size
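Compounds, titrated to a top concentration of 110 uM, were incubated 30 min at room temperature with preformed BAZ2B/acetyl-K14 H3 peptide complex (50 nM each). Proximity signal was measured by AlphaScreen after 20 min with beads.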
G9a block = G9a (human) methyltransferase inhibition. Q96KQ7. G9a H3K9 monomethylation, AlphaScreen, 2 h. Potency, µM (top dose mostly 102 µM), most hits filed as inhibitors. 8.8% of 350,000 active. AID 504332; also: nearly all actives have a fitted effect of over 75% in size
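Using a bead-based AlphaScreen, monomethylated H3K9 product from 2 h room-temperature reactions (G9a 20 nM, peptide 500 nM, SAM 20 uM) was detected with 0.5 ug/mL rabbit anti-H3K9me1 antibody.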
JMJD2A Tudor = inhibitors of human JMJD2A Tudor domain; O75164; AlphaScreen JMJD2A-Tudor / H3K4me3 peptide binding; Potency, µM (series often up to 114 µM), actives largely listed as inhibitors; 4.4% of 390,000 active; AID 504339; also: nearly all actives have a fitted effect of over 50% in size
Sfp PPTase inh = inhibitors of Bacillus subtilis Sfp phosphopantetheinyl transferase; 3.5% of 310,000 active; Biochemical Sfp PPTase activity, qHTS; AID 1490; Potency, µM, usual class: inhibitors;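 also: the enzyme is Sfp with the accession as filed and its product quenches rhodamine fluorescence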
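Step 1, compound plus 15 nM Sfp-PPTase, 15 min, room temperature. Step 2, add rhodamine-CoA (5 uM) and BHQ-2-YbbR (12.5 uM). Step 3, read 525/598 nm fluorescence at 0 and 30 min.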
PLK1 PBD inh = blocks phosphopeptide binding to human PLK1 polo-box domain. Potency, µM, most hits filed as inhibitors. 2.8% of 360,000 active. P53350. Plk1 PBD binding of FITC phosphopeptide, fluorescence polarization; also: series mostly up to about 57 µM; nearly all actives have a fitted effect of over 65% in size
Large screens that a line does not name were inactive; ! = not confirmed by another sample. Calls follow the shape of the dose curve; as a rule, active = well fitted curve in the direction sought with a large enough effect; inconclusive = small, poorly fitted or top-dose-only effect, or another doubt; inactive = no such curve, though single readings can be large; an effect the other way counts as inactive or inconclusive.

COc1ccc(C[C@@H]2NC[C@H](O)[C@@H]2OC(C)=O)cc1	none (no result: HP1b chromo inh, BAZ2B block, JMJD2A Tudor, PLK1 PBD inh)
C=CCn1c(O)c(C(C)=Nc2ccc(C(=O)OCC)cc2)c(=O)[nH]c1=O	BAZ2B block 79µM, G9a block inconclusive
Clc1ccc([C@H](Cn2ccnc2)OCc2csc3c(Cl)cccc23)c(Cl)c1	none (no result: HP1b chromo inh, BAZ2B block, JMJD2A Tudor, PLK1 PBD inh)
CCCCCCCCOC(=O)c1ccccc1C(=O)OCCCCCCCC	none (no result: HP1b chromo inh, BAZ2B block, JMJD2A Tudor, PLK1 PBD inh)
Clc1ccc(CCC(Cn2ccnc2)Sc2c(Cl)cccc2Cl)cc1 (stereo not given)	BAZ2B block inconclusive, G9a block inconclusive, JMJD2A Tudor 25µM (no result: Sfp PPTase inh)
C=CCn1c(O)c(C(C)=O)c(=O)[nH]c1=O (tested in a mixture with another compound)	G9a block 45µM
CN(C)[C@H]1C(=O)C(C(N)=O)=C(O)[C@]2(O)C(=O)C3=C(O)c4c(O)cccc4[C@@](C)(O)[C@H]3C[C@@H]12	none (no result: HP1b chromo inh, BAZ2B block, JMJD2A Tudor, PLK1 PBD inh)
NCCc1c[nH]c2ccc(C(N)=O)cc12	G9a block 35µM!
N#Cc1ccc(NC(=O)CN2CCCC2)cc1Cl	none
CCCCCCCCCCCC[N+](C)(C)CCOc1ccccc1	Sfp PPTase inh 50µM (no result: HP1b chromo inh, BAZ2B block, JMJD2A Tudor, PLK1 PBD inh)
O=C1NC(=O)N(CCC2=CCCCC2)C(=O)/C1=C/c1cccs1	BAZ2B block inconclusive, G9a block 14µM, JMJD2A Tudor inconclusive, PLK1 PBD inh 0.75µM
CC(C)C1C(C#N)=C(N)Oc2c1c(=O)oc1ccccc21 (stereo not given)	none (no result: HP1b chromo inh, BAZ2B block, G9a block, JMJD2A Tudor, Sfp PPTase inh)
COc1ccc(/C=C2\C(=O)NC(=O)N(CCC3=CCCCC3)C2=O)c(OC)c1	G9a block 11µM, Sfp PPTase inh 56µM, PLK1 PBD inh 1.7µM
CN(C)c1ccc(N=Cc2c(O)n(CCC3=CCCCC3)c(=O)[nH]c2=O)cc1	none
C=CCn1c(O)c(C(C)=NCCO)c(=O)[nH]c1=O	none
C=C(C)[C@@]12OC3(c4ccccc4)O[C@@H]1C1[C@@H]4O[C@]4(CO)[C@@H](O)[C@]4(O)C(=O)C(C)=C[C@H]4[C@@]1(O3)[C@H](C)[C@H]2OC(=O)/C=C/C=C/c1ccccc1 (stereo not given in full)	JMJD2A Tudor inconclusive (no result: BAZ2B block, G9a block, Sfp PPTase inh)
O=C1NC(=O)N(CC2CCCO2)C(=O)/C1=C/c1cccs1 (stereo not given)	Sfp PPTase inh 79µM, PLK1 PBD inh inconclusive
CCN1C(=O)NC(=O)/C(=C\c2ccc(N3CCOCC3)cc2OC)C1=O	none (no result: HP1b chromo inh, JMJD2A Tudor, PLK1 PBD inh)
COc1ccccc1N1CCN(S(=O)(=O)c2ccc3c(c2)oc(=O)n3C)CC1	BAZ2B block inconclusive
O=c1ccc2cc(O[C@H]3OC(CO)C(O)C(O)C3O)c(O)cc2o1 (stereo not given in full)	none (no result: HP1b chromo inh, BAZ2B block, JMJD2A Tudor, PLK1 PBD inh)
O=C(CN1CCCCC1)c1ccccc1F	G9a block 25µM
Cc1c2ccncc2c(C)c2c1[nH]c1ccccc12	BAZ2B block 56µM, G9a block 21µM!, Sfp PPTase inh 22µM
CN(C)[C@@H]1C(=O)C(C(N)=O)=C(O)[C@@]2(O)C(=O)C3=C(O)c4c(O)ccc(Cl)c4[C@@](C)(O)C3C[C@@H]12 (stereo not given in full)	BAZ2B block 45µM, G9a block 50µM, JMJD2A Tudor 11µM
Cc1ccc(Cn2c(SCc3ccc(C(=O)NC4CCCC4)cc3)nc3ccncc32)cc1	G9a block inconclusive (no result: Sfp PPTase inh, PLK1 PBD inh)
CC(=O)Nc1c(I)c(C(=O)O)c(I)c(N(C)C(C)=O)c1I	G9a block inconclusive (no result: HP1b chromo inh, BAZ2B block, JMJD2A Tudor, PLK1 PBD inh)
c1ccc(SSc2ccccc2)cc1	Sfp PPTase inh inconclusive, PLK1 PBD inh 1.1µM
Cc1cc(C(=O)CN2CCCC2)c(C)n1-c1ccc(F)cc1	none
CCN1C[C@]2(C)CC[C@H](O)[C@@]34C5C[C@@H]6[C@@H](OC)C[C@@](O)(C5[C@H]6O)[C@@H](CC23)[C@@H]14 (stereo not given in full)	none (no result: HP1b chromo inh, BAZ2B block, G9a block, JMJD2A Tudor, PLK1 PBD inh)
NCCCC[C@H](NC(=O)[C@H](Cc1ccccc1)NC(=O)[C@H](CCCN=C(N)N)NC(=O)[C@@H](N)Cc1ccc(O)cc1)C(N)=O	none (no result: HP1b chromo inh, BAZ2B block, JMJD2A Tudor, PLK1 PBD inh)
NC[C@@H]1O[C@H](OC2[C@@H](CO)O[C@@H](OC3[C@H](O)[C@H](N)C[C@H](N)[C@H]3OC3O[C@H](CO)[C@@H](O)[C@H](O)[C@@H]3N)[C@H]2O)C(N)[C@H](O)[C@@H]1O (stereo not given in full)	none (no result: HP1b chromo inh, BAZ2B block, JMJD2A Tudor, PLK1 PBD inh)
COc1cc2c(cc1OC)[C@H](C)NCC2	none (no result: HP1b chromo inh, BAZ2B block, JMJD2A Tudor, PLK1 PBD inh)
